This passage reports outcome and Potency results from PubChem BioAssay (NCATS).

Records with an inconclusive call do not appear. Entries that show only a call come without a potency. Calls of active or inactive are those of the source. The call rests on the fitted dose curve.

A short description of the first assay: qHTS for inhibitors of Rabies Virus screened against the NCATS CANVASS Library (AID 1347402). The settings on record: Rabies virus infection cell assay; series mostly up to 45.9 µM.
For the molecule `COc1cc2oc3ccccc3c(=O)c2cc1OC`, the molecule was classed as inactive.
In the case of `O=C(O)C(O)Cc1ccc(O)c(O)c1` (stereo not drawn), the result was inactive.
For the molecule `O=c1cc(-c2ccccc2)oc2cc(O)c(O)c(O)c12`, the call was inactive.
The same measure, in the same setting: in the case of `NCCc1ccccc1` it was “inactive”; in that of `O=c1cc(-c2ccc(O)c(O)c2)oc2cc(O[C@@H]3O[C@H](CO)[C@@H](O)[C@H](O)[C@H]3O)cc(O)c12`, “inactive”.
On the same count and under the same terms, in the case of `CC(=O)NCCc1c[nH]c2ccc(O)cc12` it was “inactive”; in that of `O=C(O)Cc1c[nH]c2ccc(O)cc12`, “inactive”.
On to `O=c1c(O)c(-c2ccc(O)c(O)c2)oc2cc(O)ccc12`, for which the result was inactive.
With `O=C(O)Cc1c[nH]c2ccccc12`, the outcome was inactive.
For the molecule `CN(C)Cc1c[nH]c2ccccc12`, the molecule was classed as inactive.

A short description of a further assay: Primary qHTS for inhibitors of SARS-S pseudo-typed particle cell entry (AID 1479145). Further: nearly all actives have a fitted effect of over 45% in size. The note with it: SARS-S pseudotyped particle cell entry, luciferase reporter; series mostly up to 57.1 µM.
Turning to `NCC1CCC(C(=O)O)CC1` (stereo not drawn), the outcome is “inactive [at 11.4 µM]”.
`CC(/C=C/C=C(\C)C(=O)O[C@@H]1O[C@H](CO[C@@H]2O[C@H](CO)[C@@H](O)[C@H](O)[C@H]2O)[C@@H](O)[C@H](O)[C@H]1O)=C\C=C\C=C(C)\C=C\C=C(/C)C(=O)O[C@@H]1O[C@H](CO[C@@H]2O[C@H](CO)[C@@H](O)[C@H](O)[C@H]2O)[C@@H](O)[C@H](O)[C@H]1O`: the Potency entry is “inactive”.
On the same count and under the same terms, next, `O=C(Nc1c(Cl)cncc1Cl)c1ccc(OC(F)F)c(OCC2CC2)c1`: “inactive”.
As for `CC1=C(/C=C/C(C)=C/C=C/C(C)=C/C=C/C=C(C)/C=C/C=C(C)/C=C/C2=C(C)C[C@@H](O)CC2(C)C)C(C)(C)C[C@H](O)C1`, the Potency entry is “inactive”.
On to `C[C@@H](O)[C@H]1C(=O)N2C(C(=O)OCOC(=O)C(C)(C)C)=C(SC3CN(C4=NCCS4)C3)[C@H](C)[C@H]12`, for which the Potency result was “inactive”.
For the molecule `CC(CC=O)CCCC(C)(C)O` (stereo not drawn), the Potency result was “inactive”.
The same measure, in the same setting: in the case of `C[Se]CC[C@H](N)C(=O)O` it was “inactive”; in that of `Cc1cc(O)c2c(c1)O[C@@]1(C)CC[C@H]3C(C)(C)CCCC34CO[C@@H]2[C@H]41` (stereo partly drawn), “inactive”; in that of `COc1cc2c(c(OC)c1OC)-c1c(cc3c(c1OC)OCO3)C[C@H](C)[C@@](C)(O)C2`, “inactive”.

A short description of a further assay: Primary qHTS for Huh7 cytotoxicity: counterscreen for inhibitors of MERS-S pseudotyped particle cell entry (AID 1479147). The note with it: cell viability read-out; series mostly up to 57.1 µM.
Consider `NCC1CCC(C(=O)O)CC1` (stereo not drawn), for which the outcome is “inactive [at 11.4 µM]”.
Same read-out and setting: in the case of `CC(/C=C/C=C(\C)C(=O)O[C@@H]1O[C@H](CO[C@@H]2O[C@H](CO)[C@@H](O)[C@H](O)[C@H]2O)[C@@H](O)[C@H](O)[C@H]1O)=C\C=C\C=C(C)\C=C\C=C(/C)C(=O)O[C@@H]1O[C@H](CO[C@@H]2O[C@H](CO)[C@@H](O)[C@H](O)[C@H]2O)[C@@H](O)[C@H](O)[C@H]1O` it was “inactive”; in that of `O=C(Nc1c(Cl)cncc1Cl)c1ccc(OC(F)F)c(OCC2CC2)c1`, “inactive”.
Consider `CC1=C(/C=C/C(C)=C/C=C/C(C)=C/C=C/C=C(C)/C=C/C=C(C)/C=C/C2=C(C)C[C@@H](O)CC2(C)C)C(C)(C)C[C@H](O)C1`, for which the outcome was inactive.
Regarding `C[C@@H](O)[C@H]1C(=O)N2C(C(=O)OCOC(=O)C(C)(C)C)=C(SC3CN(C4=NCCS4)C3)[C@H](C)[C@H]12`, the outcome was inactive.
As for `CC(CC=O)CCCC(C)(C)O` (stereo not drawn), the result was inactive.
In the case of `C[Se]CC[C@H](N)C(=O)O`, the outcome was “inactive [at 26.4 µM]”.
As for `Cc1cc(O)c2c(c1)O[C@@]1(C)CC[C@H]3C(C)(C)CCCC34CO[C@@H]2[C@H]41` (stereo partly drawn), the result was inactive.
With `COc1cc2c(c(OC)c1OC)-c1c(cc3c(c1OC)OCO3)C[C@H](C)[C@@](C)(O)C2`, the result was inactive.
